This is an account of results in PubChem BioAssay (EPA / NIEHS).

Conditions in all cases: mRNA level, 48 h; actives raise or lower the signal
Read-out in assay [1]: Potassium channel subfamily K member 1 (KCNK1), KCNK1 (gene 3775)
As to the kind of experiment: LTEA_HepaRG_KCNK1: Life Technologies and Expression Analysis (LTEA) Assay for Potassium channel subfamily K member 1 (KCNK1) using HepaRG (AID 2283511). The gist of the method:
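Human HepaRG cultures receive test chemicals for 48 h in 0.5% DMSO, top concentration 100 uM with half-log dilutions. Induction or suppression of KCNK1 mRNA relative to DMSO is derived by bidirectional fitting of qRT-PCR data.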

Read-out in assay [2]: Keratin 19 (KRT19), KRT19 (gene 3880)
As to the kind of experiment: LTEA_HepaRG_KRT19: Life Technologies and Expression Analysis (LTEA) Assay for Keratin 19 (KRT19) using HepaRG (AID 2283512). The gist of the method:
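KRT19 transcript measured by TaqMan qRT-PCR, referenced to three housekeeping genes, after HepaRG cells received test chemicals for 48 h. Eight half-log concentrations, top 100 uM, 0.5% DMSO vehicle; increases and decreases both fitted.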

Read-out in assay [3]: JUN Transcription Factor, JUN (gene 3725)
As to the kind of experiment: LTEA_HepaRG_JUN: Life Technologies and Expression Analysis (LTEA) Assay for JUN Transcription Factor using HepaRG (AID 2283513). In a few lines:
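HepaRG, 48 h exposure, 8-pt half-log series top 100 uM, 0.5% DMSO, duplicate. JUN mRNA by qRT-PCR (Fluidigm), housekeeping-normalized (ACTB/GAPDH/POLR2A); bidirectional curve fit vs DMSO baseline.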

Read-out in assay [4]: Lipoprotein lipase (LPL), LPL (gene 4023)
In words: LTEA_HepaRG_LPL: Life Technologies and Expression Analysis (LTEA) Assay for Lipoprotein lipase (LPL) using HepaRG (AID 2283515). In a few lines:
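Concentration-response testing used half-log steps from 100 uM in 0.5% DMSO on human HepaRG cells, 48 h, duplicate wells. Phenobarbital 1 mM served as induction control; LPL mRNA was normalized to ACTB, GAPDH, POLR2A.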

Read-out in assay [5]: MicroRNA 122 (MIR122), gene 406906
In words: LTEA_HepaRG_MIR122: Life Technologies and Expression Analysis (LTEA) Assay for MicroRNA 122 (MIR122) using HepaRG (AID 2283516). Further: the transcript read is the microRNA miR-122. The gist of the method:
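qRT-PCR read-out (TaqMan, Fluidigm array), normalized to three housekeeping genes; HepaRG cells dosed 48 h at 8 concentrations up to 100 uM in 0.5% DMSO, duplicate; gain or loss fitted against DMSO baseline.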

Read-out in a further assay: MYC, MYC (gene 4609)
In words: LTEA_HepaRG_MYC: Life Technologies and Expression Analysis (LTEA) Assay for MYC using HepaRG (AID 2283518). In a few lines: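 MYC transcript changes, up or down relative to 0.5% DMSO, from TaqMan qRT-PCR normalized to three housekeeping genes. Human HepaRG cultures received chemicals for 48 h at eight half-log concentrations up to 100 uM, in duplicate.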

Read-out in assay [6]: matrix metalloproteinase-3 (MMP3), MMP3 (gene 4314)
In words: LTEA_HepaRG_MMP3: Life Technologies and Expression Analysis (LTEA) Assay for matrix metalloproteinase-3 (MMP3) using HepaRG (AID 2283519). The gist of the method:
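Human liver HepaRG cultures received chemicals (top concentration 100 uM, 0.5% DMSO) for 48 h in duplicate. MMP3 mRNA induction or loss was then assessed via TaqMan qRT-PCR with housekeeping-gene normalisation.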

Read-out in assay [7]: Lipase C (LIPC), LIPC (gene 3990)
As to the kind of experiment: LTEA_HepaRG_LIPC: Life Technologies and Expression Analysis (LTEA) Assay for Lipase C (LIPC) using HepaRG (AID 2283514). The gist of the method: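 In this multiplexed gene-expression screen, human HepaRG cultures received test chemicals for 48 h across eight concentrations with 100 uM highest, in duplicate. Values reflect LIPC mRNA induction or suppression versus DMSO vehicle, from normalized qRT-PCR.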

Read-out in assay [8]: matrix metalloproteinase-10 (MMP10), MMP10 (gene 4319)
In words: LTEA_HepaRG_MMP10: Life Technologies and Expression Analysis (LTEA) Assay for matrix metalloproteinase-10 (MMP10) using HepaRG (AID 2283517). In a few lines: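 In differentiated HepaRG cultures kept in 0.5% DMSO, test chemicals act for 48 h over an eight-point range with a top dose of 100 uM. Expression is then quantified by TaqMan RT-PCR against ACTB, GAPDH and POLR2A.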

The term AC50 denotes the midpoint of the concentration-response curve, whichever way the signal moves.

SMILES strings stand for the structures. Calls of active or inactive are those of the source. How the source made its calls: active means hit-call score of the fitted dose curve at least 0.9, where 1 is the maximum; inactive means score below 0.9.

With `Cc1cc(F)ccc1-c1cc(N2CC[C@@H](O)[C@H]2CO)ncc1N(C)C(=O)C(C)(C)c1cc(C(F)(F)F)cc(C(F)(F)F)c1`, the compound was called inactive in assay [1], in assay [2] and in [6]. Besides, the AC50 in assay [3] is 74.8 µM (active); in assay [4], 48.8 µM (active); in [5], 9.28 µM (active); with MYC, MYC (gene 4609) it was 17.3 µM (active).

In the case of `CN(C[C@@H](CC[N+]12CCC(C3CCCCC3)(CC1)CC2)c1ccc(Cl)c(Cl)c1)C(=O)c1cc(C(F)(F)F)cc(C(F)(F)F)c1`, the AC50 in assay [1] is 15.8 µM (active); in assay [2], 26.4 µM (active); in [3], 88.5 µM (active); in assay [4], 36 µM (active); in [5], 12.7 µM (active); with MYC, MYC (gene 4609), 87.2 µM (active). In addition, in [6], the compound was called inactive.

Take `CCCOC(=O)c1cc(O)c(O)c(O)c1`: the outcome is “inactive” in [1]; “inactive” in assay [2]; “inactive” in assay [4]; “inactive” in the assay with MYC, MYC (gene 4609); “inactive” in [6].

For `CC[C@H](NC(=O)c1cc(F)ccc1NS(=O)(=O)c1cccc2cccnc12)c1ccccc1`, the outcome is “inactive” in assay [1]; “inactive” in assay [2]; “inactive” in assay [4]; “inactive” with MYC, MYC (gene 4609); “inactive” in assay [6]. The AC50 in assay [5] is 47.8 µM (active).

Take `CCO[Si](CCCNC(N)=O)(OCC)OCC`: the outcome was “inactive” in [1]; “inactive” in [2]; “inactive” in assay [4]; “inactive” in assay [5]; “inactive” in the assay with MYC, MYC (gene 4609); “inactive” in assay [6].

In the case of `O=c1[nH]sc2ccccc12`, the call in assay [1], in assay [2], in [3], in [7], in assay [4] and in assay [5] was inactive. Also, the outcome in the assay with MYC, MYC (gene 4609) is “inactive”; in assay [6], “inactive”.

As to `O=C1c2ccccc2C(=O)N1CCc1noc(-c2ccc(CN3CCCCCC3)s2)n1`, the outcome in assay [1] was “inactive”; in [2], “inactive”; in [3] it was “inactive”; in [5] it was “inactive”; in the assay with MYC, MYC (gene 4609), “inactive”; in assay [6] it was “inactive”. For the same compound, the half-maximal activity concentration (AC50) in [4] was 20.7 µM (active).

Turning to `Clc1cc(Cl)c2c(c1)N=C1CCCCCN1C2`, the outcome in [1] was “inactive”; in assay [2], “inactive”; in [4], “inactive”; in assay [5], “inactive”; with MYC, MYC (gene 4609), “inactive”; in [6], “inactive”.

Regarding `C[C@]12CC[C@@H]3c4ccc(O)cc4CC[C@H]3[C@@H]1CC[C@H]2O`, the outcome in assay [1] is “inactive”; in assay [2], “inactive”; in [4] it was “inactive”; in assay [5], “inactive”; in the assay with MYC, MYC (gene 4609), “inactive”; in [6], “inactive”. Also, the AC50 in assay [7] is 81.9 µM (active).

For `COc1ccc2cc(S(=O)(=O)N[C@H](CC(=O)N[C@H](Cc3ccc(CN4[C@H](C)CCC[C@@H]4C)cc3)C(=O)N(C)C(C)C)c3ccc4c(c3)OCO4)ccc2c1`, the AC50 in assay [1] was 19.7 µM (active); in [2] it was 12 µM (active); in assay [3], 57.8 µM (active); in assay [4], 24.1 µM (active); in assay [5], 11.4 µM (active); with MYC, MYC (gene 4609), 24.7 µM (active). The call in [7] and in [6] was inactive.

With `O=C(O)c1ccccc1-n1cc(C(=O)O)c(=O)c2cc(Nc3c(F)cc(F)cc3Cl)c(Cl)cc21`, the call in assay [1], in assay [2], in [3], in assay [7], in assay [4] and in assay [5] was inactive. Moreover, the outcome is “inactive” with MYC, MYC (gene 4609) and “inactive” in assay [6].

On to `CCCC(=O)OCCC(C)C`, for which the outcome in [1], in assay [2], in assay [3], in assay [4], in assay [5] and in assay [8] was inactive. Besides, the outcome was “inactive” with MYC, MYC (gene 4609) and “inactive” in assay [6].

In the case of `O=C(OCCCCCCOC(=O)c1ccccc1)c1ccccc1`, the outcome was “inactive” in [1]; “inactive” in [2]; “inactive” in assay [7]; “inactive” in [4]; “inactive” in assay [5]; “inactive” with MYC, MYC (gene 4609). Moreover, the outcome in assay [6] was inactive.

Consider `Cc1occc1C(=O)Nc1ccc(C(=O)N2CCC(F)(F)/C(=C\C(=O)N3CCC(N4CCCCC4)CC3)c3ccccc32)cc1`, for which the outcome in assay [1] was “inactive”; with MYC, MYC (gene 4609), “inactive”; in assay [6], “inactive”. Further, the AC50 in assay [2] is 49.6 µM (active); in [7], 45.4 µM (active); in assay [4] it was 31.2 µM (active); in assay [5], 31.2 µM (active).

For the compound `CN1C(=O)N(c2ccccc2Br)Cc2cnc(Nc3ccc4c(c3)OCC(CO)O4)nc21` (stereo not given), the outcome was “inactive” in assay [1]; “inactive” in the assay with MYC, MYC (gene 4609); “inactive” in assay [6]. Besides, the AC50 in assay [2] is 6.5 µM (active); in [3], 12.1 µM (active); in assay [7], 71.8 µM (active); in assay [4], 31.8 µM (active); in assay [5] it was 63.2 µM (active).

Turning to `CCCCCCCCCC(=O)O`, the outcome in assay [1] was “inactive”; in assay [2], “inactive”; in [7], “inactive”; in assay [4], “inactive”; in assay [5] it was “inactive”; in the assay with MYC, MYC (gene 4609) it was “inactive”. Further, the call in assay [6] was inactive.

For `CC(C)(C)c1csc(-c2cc3cc(OCc4ccccc4CC(=O)O)ccc3o2)n1`, the call in assay [1] and in assay [2] was inactive. Moreover, the AC50 is 78.9 µM (active) in [3]; 81.8 µM (active) in [4]; 90.7 µM (active) in [5]; 32.8 µM (active) in [8]; 32 µM (active) with MYC, MYC (gene 4609); 85.6 µM (active) in assay [6].

`CCCCCCCC[Si](OCC)(OCC)OCC`: the outcome is “inactive” in [1]; “inactive” in assay [2]; “inactive” in assay [3]; “inactive” in assay [4]; “inactive” in assay [5]; “inactive” with MYC, MYC (gene 4609). For the same compound, the result in assay [6] was inactive.

Consider `CCCCCCCCOC(=O)c1cc(O)c(O)c(O)c1`, for which the outcome in assay [1] was “inactive”; in assay [3] it was “inactive”; in assay [7], “inactive”; in assay [4], “inactive”; in assay [5] it was “inactive”; with MYC, MYC (gene 4609), “inactive”. Moreover, the result in assay [6] was inactive. Further, the concentration at half-maximal activity (AC50) in assay [2] was 27.1 µM (active).
